# In PubChem BioAssay:
# The source made the active and inactive calls. No rule for the calls is given here.
# Experiment: blockers of DNA damage checkpoint Chk1 activation – imaging, HeLa, hydroxyurea, phospho-Chk1 nuclear intensity, primary screen (AID 1187); also: test concentration not given here
# Conditions: hydroxyurea-induced phospho-Chk1 immunofluorescence imaging, higher = more signal
row,Structure (SMILES),z-score
1,O=C1O[C@H](c2ccccc2)[C@H](c2ccccc2)N2[C@H]1[C@@H](C(=O)Nc1nc3ccccc3s1)[C@]1(C(=O)Nc3ccc(C#CC4(O)CCCCCC4)cc31)[C@H]2c1ccc(O)cc1,0.634 (inactive)
2,CCCC=C(CCC)[C@@H](NS(=O)(=O)c1cccc(C(F)(F)F)c1)c1ccc(C(=O)OC)cc1,-0.275 (inactive)
3,C=CC[C@@]1(C(=O)NCC(O)CO)N=C(c2ccc(OCCCO)cc2)O[C@@H]1c1ccccc1CN=[N+]=[N-] (stereo partly specified),-0.873 (inactive)
4,Cc1ccccc1C(O)C1C=CC2C(=O)N(c3ccccc3)C(=O)C2N1Nc1ccc(C#N)cc1 (stereo unspecified),-0.982 (inactive)
5,O=C1O[C@H](c2ccccc2)[C@H](c2ccccc2)N2[C@H]1[C@@H](C(=O)Nc1nc3ccccc3s1)[C@]1(C(=O)Nc3ccc(C#CC4=CCCCC4)cc31)[C@H]2c1ccccc1OCCO,0.375 (inactive)
6,CCCNC(=O)[C@@H]1c2ccccc2C(=O)N(Cc2cc(F)cc(C(F)(F)F)c2)[C@H]1c1ccc(CO)cc1,-0.142 (inactive)
7,COc1ccc(NN2C(C(O)c3cc(OC)c(OC)c(OC)c3)C=CC3C(=O)N(C4CCCCC4)C(=O)C32)cc1 (stereo unspecified),-0.378 (inactive)
8,CCOC(=O)C[C@H]1[C@H](OC(=O)c2cc3ccccc3oc2=O)[C@@H](NC(=O)c2ccc3ccccc3c2)c2cc(OCCCO)ccc2N1C(=O)c1ccc2ccccc2n1,0.034 (inactive)
9,O=C(NCc1ccccc1)c1ccc(Br)cc1[N+](=O)[O-],0.119 (inactive)
10,COc1ccc([Si](C)(C)[C@@H]2[C@@H](CCO)O[C@]3(C(=O)N(Cc4ccc(NC(=O)[C@H](C)O)cc4)c4ccccc43)[C@H]2C)cc1,-1.27 (inactive)
11,COC(=O)C(CC#Cc1ccc2c(c1)[C@]1(C(=O)N2)[C@H](C(=O)N2CCCCCCC2)[C@H]2C(=O)O[C@H](c3ccccc3)[C@H](c3ccccc3)N2[C@@H]1c1ccc(O)cc1)C(=O)OC,-0.109 (inactive)
12,CCOC(=O)C[C@H]1[C@H](OC(=O)Cc2ccc3c(c2)OCO3)[C@@H](NC(=O)c2ccc3ccccc3c2)c2cc(OCCCO)ccc2N1C(=O)Cc1ccc(OC)cc1,0.668 (inactive)
13,COC(=O)[C@@]1(Cc2ccccc2N=[N+]=[N-])N=C(c2ccc(OCCCO)cc2)O[C@H]1c1ccccc1CN=[N+]=[N-],-0.735 (inactive)
14,O=C1OCC=C[C@H]2OC34C=CCN(Cc5ccccc5)C(=O)[C@H]3N(CCCCCO)C(=O)[C@@H]4[C@@H]12 (stereo partly specified),0.0912 (inactive)
15,Cc1ccc(S(=O)(=O)N2[C@@H](c3ccccc3)C(C(=O)O)=CC[C@H]2c2ccccc2)cc1,-0.449 (inactive)
16,C=CC[C@@]1(C(=O)N2CCOCC2)N=C(c2ccc(OCCCO)cc2)O[C@@H]1c1ccccc1,-0.241 (inactive)
17,[N-]=[N+]=NCc1ccccc1C[C@]1(C(N)=O)N=C(c2ccc(OCCCO)cc2)O[C@H]1c1ccccc1CN=[N+]=[N-],-0.427 (inactive)
18,COCCCNC(=O)[C@@H]1c2ccccc2C(=O)N(CC23CC4CC(CC(C4)C2)C3)[C@H]1c1ccc(CO)cc1,-0.786 (inactive)

row,Structure (SMILES),z-score
1,Cc1ccc(N2C(=O)c3ccccc3[C@@H](C(=O)NCc3ccccc3)[C@@H]2c2ccc(CO)cc2)nc1,-0.627 (inactive)
2,O=C(CS)NCCCCCNC(=O)[C@H]1C[C@H]2C(=O)N3CCC[C@H]3C(=O)N2[C@H]1c1ccc(O)cc1,0.426 (inactive)
3,CC(C)[Si]1(C(C)C)OCc2cc(C3CC3)nc(-c3ccccc3)c21,-0.0248 (inactive)
4,COCC(=C=CC[C@H](O)c1ccc(OCCO)cc1)C[C@H](O)c1ccccn1,-0.0412 (inactive)
5,C=CCNC(=O)[C@H]1[C@@H]2C(=O)O[C@@H](c3ccccc3)[C@@H](c3ccccc3)N2[C@@H](c2ccccc2OCCO)[C@]12C(=O)N(C(=O)OCCOC)c1ccc(C#CCC(C(=O)OC)C(=O)OC)cc12,-0.35 (inactive)
6,COC(=O)[C@H]1[C@@H]2COc3ccccc3[C@H]2N[C@H]1C(=O)OC,-0.134 (inactive)
7,C=CC[C@]1(C(=O)N2CCCCC2)N=C(c2ccc(OCCCO)cc2)O[C@H]1c1ccccc1N=[N+]=[N-],0.224 (inactive)
8,C=CCNC(=O)[C@@H]1[C@H]2C(=O)O[C@H](c3ccccc3)[C@H](c3ccccc3)N2[C@H](c2ccc(OCCO)cc2)[C@@]12C(=O)N(C(=O)OCCOC)c1ccc(C#CC3(O)CCCCCC3)cc12,0.0364 (inactive)
9,N#Cc1ccc(NN2C(C(O)c3ccc(I)cc3)C=CC3C(=O)N(c4ccccc4)C(=O)C32)cc1 (stereo unspecified),0.145 (inactive)
10,[N-]=[N+]=NCc1ccccc1[C@H]1OC(c2ccc(OCCCO)cc2)=N[C@@]1(Cc1ccccc1N=[N+]=[N-])C(=O)NCc1ccccc1,-0.747 (inactive)
11,NC(=O)[C@H]1[C@@H]2C(=O)O[C@@H](c3ccccc3)[C@@H](c3ccccc3)N2[C@@H](c2ccc(O)cc2)[C@]12C(=O)Nc1ccc(C#CCCO)cc12,-0.651 (inactive)
12,CO[C@H]1O[C@H](CO)[C@@H](OC(=O)CCc2ccccc2)[C@@H]2OC(=O)[C@H](Cc3cccc(Br)c3)C/C=C/C[C@@H](Cc3cccc(Br)c3)C(=O)O[C@@H]12,-1.1 (inactive)
13,CCC1=C2CN(Cc3ccccc3Br)[C@@H]([C@@H](O)Cc3ccccc3)C2C=CCC1 (stereo partly specified),-0.311 (inactive)
14,CC[C@@H]1C=C(C(=O)O)[C@H](c2ccccc2)N1S(=O)(=O)c1ccc([N+](=O)[O-])cc1,-0.3 (inactive)
15,[N-]=[N+]=NCc1ccccc1C[C@]1(C(=O)N2CCCCC2)N=C(c2ccc(OCCCO)cc2)O[C@H]1c1ccccc1CN=[N+]=[N-],0.164 (inactive)
16,C=CC[C@]1(C(=O)OC)N=C(c2ccc(OCCCO)cc2)O[C@H]1c1ccccc1CN=[N+]=[N-],0.137 (inactive)
17,C=C[C@H](OC)[C@@H](OC(=O)Nc1ccc(SC)cc1)c1ccc(O)c(F)c1,-0.478 (inactive)
18,O=C1C2C=CC(C(O)C(c3ccccc3)c3ccccc3)N(Nc3ccc([N+](=O)[O-])cc3)C2C(=O)N1c1ccccc1 (stereo unspecified),0.0443 (inactive)
